Shown are actives, neighbours in structure and some others; about 19% of the full set was active somewhere.
DT40 TDP1 no CPT – qHTS for Inhibitors of human tyrosyl-DNA phosphodiesterase 1 (TDP1): qHTS in cells in absence of CPT; DT40 Tdp1-/- hTDP1 cells, no CPT, ATP luminescence, 48 h; Potency, µM (doses to about 46.2 µM), without a hit: at the highest dose activity change, negative = growth inhibition, hits mostly inhibitors; actives 15% (n = 420,000); AID 686978, 2013; note: nearly all actives have a fitted effect of over 55% in size
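Camptothecin absent (DMSO only). Human TDP1-complemented DT40 knockout cells, 400 cells/well, 37 °C for minimum 48 hr; ATP measured via CellTiter-Glo, 30 min dark incubation, luminescence.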
HT1080 IDH1KD tx – kills HT-1080 cells with IDH1 knockdown; HT-1080 IDH1 knockdown viability, ATP luminescence, 48 h; Potency, µM (titrated, usually from 46.1 µM), inactives show at the highest dose activity, negative = toxicity, usual class: cytotoxic; actives 2% (n = 360,000); AID 686971;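 note: 0% = DMSO wells and -100% = cell-free medium wells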
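Luminescent ATP read-out (CellTiter-Glo, 10 min at room temperature) after 48 h compound exposure at 37 °C gave viability of IDH1-knockdown HT-1080 cells. Activity was normalised to DMSO and cell-free wells, then fitted as concentration-response curves.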
KB-3-1 tox – kills parental KB-3-1 adenocarcinoma cells; KB-3-1 viability, CellTiter-Glo ATP luminescence, 72 h; Potency, µM (top dose mostly 46.1 µM), hits mostly cytotoxic; actives 1.4% (n = 400,000); note: nearly all actives have a fitted effect of over 60% in size
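Multi-concentration cytotoxicity screen in KB-3-1 cells grown in DMEM lacking phenol red with 10% FBS. After 72 h at 37 °C with compound, ATP-dependent luminescence was recorded.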
HT1080NT lethal – kills 2HG-producing HT-1080-NT fibrosarcoma cells; AID 686970; HT-1080-NT fibrosarcoma viability, CellTiter-Glo ATP luminescence, 48 h; actives 1.6% (n = 360,000); Potency, µM (highest dose often 46.1 µM), for inactives: at the highest dose activity, negative = less viability, hits mostly cytotoxic;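 note: NT is the 2HG producing partner of a matched IDH1 knockdown line; 0% = DMSO-treated cells and -100% = media-only wells without cells; nearly all actives have a fitted effect of over 55% in size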
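Fibrosarcoma NT cells, 750 per well in 5% FBS RPMI, were exposed to compound for 48 hours. Viability: CellTiter-Glo luminescence.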
KB-V1 cytotox – kills drug-selected multidrug resistant KB-V1 cells; KB-V1 MDR cells viability, CellTiter-Glo, 72 h; Potency, µM (doses to about 46.1 µM), usual class: cytotoxic; actives 3.4% (n = 400,000); note: nearly all actives have a fitted effect of over 60% in size
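Cells of the MDR subline KB-V1 are plated, dosed with compound at multiple concentrations, and incubated 72 h at 37 degrees C; CellTiter-Glo is then added and luminescence read after 10 min.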
TDP1 cell CPT – growth inhibition of DT40 Tdp1-/-;hTDP1 cells with camptothecin (screen for TDP1 inhibitors). chicken DT40 Tdp1-/-;hTDP1 cells + 20 nM CPT, ATP luminescence, 48 h. Potency, µM (titrated, usually from 46.2 µM), without a hit: at the top dose activity change, negative = growth inhibition, hits mostly inhibitors. actives 12% (n = 420,000); note: nearly all actives have a fitted effect of over 55% in size
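Chicken DT40 Tdp1-/- cells stably complemented with human TDP1 were seeded at 400 cells/well in medium containing 20 nM camptothecin, exposed to pin-transferred compounds, and grown at 37 °C for at least 48 hr. Viability was read as ATP luminescence.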
An asterisk follows results filed as active; i = inactive; ? = inconclusive; . = no result given; [ ] = remark or other dose. Calls come from the whole dose curve; as a rule, active = well fitted curve in the direction sought with a large enough effect; inconclusive = small, poorly fitted or top-dose-only effect, or another doubt; inactive = no such curve, though single readings can be large; an effect the other way counts as inactive or inconclusive. Unless noted, % is set by controls: 0 for no effect and ±100 for the full control effect; potency is the fitted concentration of half-maximal effect.

SMILES | DT40 TDP1 no CPT | HT1080 IDH1KD tx | KB-3-1 tox | HT1080NT lethal | KB-V1 cytotox | TDP1 cell CPT
O=C1CCCC/C=C\C[C@H](CC(=O)N(CCO)Cc2ccccc2)C(=O)NCCO1 | -3% | 10% | i | 11% | i | -22%
CN(C)c1ccc(C2CNC(c3ccc(Cl)c([N+](=O)[O-])c3)c3[nH]c4ccccc4c32)cc1 (stereo not drawn) | 18µM* | -23% | ? | -7% | i | 23µM*
COc1cc(NC(=O)c2ccc(NC(=O)N3CCSc4ncccc43)cc2)cc(OC)c1 | 13µM* | . | i | . | i | 15µM*
COc1ccccc1C1CC(c2ccc(C)cc2)Nc2ncnn21 (stereo not drawn) | 18µM* | 6% | i | 0% | i | ?
CCN1C(=NCc2cccc(Cl)c2)N[C@@H](c2cccc(C(F)(F)F)c2)C(C(=O)OC)=C1C | ? | . | i | . | i | 11µM*
CCN(CC)S(=O)(=O)c1ccc(N2CCc3cc(OC)c(OC)cc3C2)nc1 | ? | -14% | i | -12% | i | 18µM*
c1ccc(Cn2ccc(-c3cnc(-c4ccccc4)s3)n2)cc1 | 18µM* | -13% | i | -10% | i | ?
COc1cc(NS(=O)(=O)c2ccc(N/C=C(\C#N)c3nc4cc(Cl)ccc4o3)cc2)nc(OC)n1 | 15µM* | ? | ? | ? | i | 9.2µM*
O=C(N/N=C/c1ccncc1)c1cccs1 | 0% | 0% | i | -1% | i | -12%
Cc1cc(C)cc(NC(=O)CSc2nc3nc(C)cc(C)n3n2)c1 | ? | 1% | i | -2% | 18µM* | ?
C/C(=N\NC(=O)C(=O)Nc1cccc(Cl)c1C)c1ccncc1 | 15µM* | ? | i | 12% | 21µM* | 21µM*
CCCCCC(=O)O/N=C(\C)c1ccn(S(=O)(=O)c2ccccc2)c1 | -89% | -14% | i | -8% | i | 15µM*
Cc1cccc(N(CC(=O)Nc2ccccc2F)S(C)(=O)=O)c1 | -11% | -1% | i | 8% | 23µM* | -19%
Cc1ccc(OCC(=O)Nc2ccc3nc(SCc4ccccc4)sc3c2)cc1 | ? | . | i | . | i | -23%
Cc1ccc(S(=O)(=O)Cn2nnnc2C(c2ccc(F)cc2)N2CCCCC2)cc1 (stereo not drawn) | 23µM* | 3% | i | 6% | i | ?
CCN(CC)c1ccc(/C=N/n2c(-c3ccccc3Br)n[nH]c2=S)cc1 | 18µM* | -30% | i | ? | i | ?
O=C(O)c1cc(Nc2cc(Cl)c3nonc3c2[N+](=O)[O-])ccc1O | ? | -3% | i | 3% | i | ?
COCCCn1c(CCC(=O)O)ccc1-c1cccs1 | -26% | 6% | i | 4% | i | -16%
COc1ccc(OC)c(CCNC(=O)c2cc3c(=O)oc4ccc(C)cc4c3s2)c1 | -24% | . | i | . | i | 2%
CCCC(=O)n1nc(-c2ccco2)nc1SCc1ccccc1 | ? | ? | i | 1% | i | 3.7µM*
COc1ccc(CCNC(=O)CCc2c(C)nc3cc(-c4ccccc4OC)nn3c2C)c(OC)c1 | 16µM* | . | i | . | i | ?
COc1cc(NC(=O)c2cc([N+](=O)[O-])ccc2NC(=O)CNC2CCCCC2C)cc(OC)c1 (stereo not drawn) | ? | 0% | i | ? | ? | ?
CC1(C)C(=O)Nc2ccccc2N1C(=O)COc1ccccc1C#N | -29% | 9% | i | 8% | i | -2%
CNCCC1Sc2ccccc2Oc2ccccc21 (stereo not drawn) | ? | -13% | i | 0% | i | ?
COc1ccc(C(O)(CC(C)C)C(CN2CCOCC2)c2ccccc2)cc1 (stereo not drawn) | 21µM* | -7% | i | -5% | i | ?
SMILES | DT40 TDP1 no CPT | HT1080 IDH1KD tx | KB-3-1 tox | HT1080NT lethal | KB-V1 cytotox | TDP1 cell CPT
O=C(CCCn1c(=O)c2cccn2c2cccnc21)Nc1ccccc1Br | ? | . | . | . | . | -14%
CCn1ncc(/C=N/NS(=O)(=O)c2ccc(Cl)cc2)c1C | -7% | 11% | i | 8% | i | -4%
COc1ccc(NC(=O)C23CC4CC(C2)CC(c2ccc(C)cc2)(C4)C3)cc1 | 23µM* | -13% | i | 0% | ? | 29µM*
Cc1oc2ccc(O)cc2c1C(=O)c1ccc([N+](=O)[O-])cc1 | 13µM* | 2% | i | 5% | ? | 21µM*
Cc1ccc(NC(=S)N/N=C/c2cccn2Cc2ccccc2F)cc1 | 3.7µM* | -10% | i | -2% | i | 4.6µM*
Cc1ccc(NC(=O)c2cccc3c(=O)c4c([nH]c23)CCCC4)c(C)c1 | ? | . | ? | . | i | ?
COc1cc(NC(=O)CNc2cccc(S(=O)(=O)N3CCOCC3)c2)cc(OC)c1 | ? | -2% | i | -3% | ? | ?
CC(C)C[C@H](NC(=O)c1nc[nH]c1C(=O)N1CCN(C(=O)OC(C)(C)C)CC1)C(=O)OCc1ccccc1 | 16µM* | -10% | ? | -6% | i | 18µM*
Cc1cccc(-c2cccc(C(=O)N3CCc4c(cnc(C)c4CNC(=O)c4cncs4)C3)c2)c1 | ? | . | . | . | . | -5%[9.04 µM]
COc1ccc(CC(=O)NNC(=O)c2cc(Cl)ccc2OC)cc1 | -11% | 0% | i | 3% | i | 3%
Cc1nn(C)c(C(=O)NC(=S)Nc2ccccc2Br)c1Cl | 13% | -11% | ? | -14% | i | 5%
CCOc1ccc2cc(S(=O)(=O)N3CCCCC3)ccc2c1 | ? | -2% | i | -17% | i | 29µM*
Cc1nc(C)c(C(=O)O)c(-c2cccs2)c1C(=O)O | -19% | 13% | i | 13% | i | -12%
C/C(=C\C(=O)c1ccc(Br)cc1)NCc1ccc(C)cc1 | ? | -9% | i | -7% | i | -7%
Cc1ccc(C)c(NC(=O)C(Sc2nncn2C)c2ccccc2)c1 (stereo not drawn) | -8% | 12% | i | 4% | 15µM* | 2%
CCc1ccc(C(=O)NNC(=O)OC)cc1 | 29µM* | 5% | i | 20% | i | ?

Screens (PubChem)
